According to PubChem BioAssay (NCI):
Compounds without any hit were thinned out: in the full panel of roughly 83,000, 20% have a hit.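 The test compound was applied at a single concentration to cells in 96-well plates for 48 hours, and percent growth was recorded.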 Active and inactive are the calls of the source.

What follows are molecules tested on HCC-2998 colon (assay: NCI-60 one-dose screen, 48 h (100 = growth as untreated, 0 = no growth, -100 = all killed)). Conditions: 10 µM unless noted.
Experimental: Growth inhibition of the HCC-2998 human tumor cell line is measured as a screen for anti-cancer activity. Cells are grown in 96 well plates and exposed to the test compound for 48 hours. Compounds are tested at a single concentration, which is 10^-5 M for most compounds. The reported endpoint is percent growth (GI% or GIPRCNT), where numbers from 0 - 100% represent growth inhibition, and numbers from -100% - 0 represent cell death. For example, a value of 40 represents 60% growth inhibition. A value of 0 means no net growth occurred over the course of the experiment. A value of -40 indicates 40% of cells at the beginning of the experiment died by the end of the experiment. A value of -100 means all cells are dead at the end of the experiment.
NCI-60 Human Tumor Cell Lines Screen was performed using the standard one-dose NCI protocol, which is described in more detail at https://dtp.cancer.gov/discovery_development/nci-60/default.htm.
Compounds with GIPRCNT values below 10 were considered active. Activity score was based on GIPRCNT using the following formula: […]
Score is 0 for GIPRCNT values of 100 or above, 50 for GIPRCNT values of 0, and 100 for GIPRCNT values of -100.
With CN(Cc1cc(Br)cc(Br)c1O)Cc1cc(Br)cc(Br)c1O the growth was 38.7% (inactive). C/C(=N\O)c1ccc(NC(=O)CSc2nnc(-c3cc(-c4ccc(S(C)(=O)=O)cc4)nc4ccccc34)n2-c2ccccc2)cc1 was tested, and the growth was 105% (inactive). With CCN1CCN(CCNc2nccc(-c3c(-c4ccc(F)c(OC)c4)nc4sccn34)n2)S1(=O)=O the growth was 89% (inactive). O=C1/C(=C\c2cccc3nccnc23)SC(=S)N1CCc1ccc(O)cc1 was tested, and the growth was 116% (inactive). For COc1ccc(C#Cc2ccc(=O)oc2-c2cc(OC)c(OC)c(OC)c2)cc1O, the growth was 9.46% (active). With O=C1/C(=C\c2ccccn2)c2ccccc2N1c1c(Cl)cccc1Cl the growth was -82.1% (active). In the case of CN(C)CCCC1(c2ccc(F)cc2)OCc2cc(-c3ccc4cc[nH]c4c3)ccc21 (stereo not given), the growth is reported as -61.6% (active). NC1(CO)COC(c2ccccc2)OC1 (stereo not given) was tested, and the growth was 126% (inactive). CSC1=Nc2c(c(C)c(-c3ccccc3)n2CCCC(=O)O)C2=NC(=O)C[C@H](C)N12 was tested, and the growth was 104% (inactive). COc1cc(OC)c(C(=O)C(CN(C)C)CN(C)C)cc1OC was tested, and the growth was 110% (inactive). With COC(=O)c1c2c(c(C)[n+]([O-])c1C)C(=O)C(NCc1cccc(Cl)c1)=CC2=O the growth was 15.3% (inactive). CCCn1cnc2c(c1=N)C(c1ccc(F)cc1)c1sc3c(F)cccc3c1O2 (stereo not given) was tested, and the growth was 76.9% (inactive). In the case of CC1(C)CC[C@]2(C(=O)N[C@H](CO)Cc3ccccc3)CC[C@]3(C)C(=CC[C@@H]4[C@@]5(C)CCCNC(C)(C)[C@@H]5CC[C@]43C)[C@@H]2C1, the growth is reported as 56% (inactive). In the case of COc1ccc(CCN(CC(=O)N(CC(N)=O)C2CCC[C@@H]2OCc2ccccc2)C(=O)CN(C(=O)CN(CCc2ccc(Cl)cc2)C(=O)CN(C(=O)CN(C)Cc2ccccc2F)[C@H](C)C2CCCCC2)[C@H](C)C2CCCCC2)cc1OC (stereo not given in full), the growth is reported as 0.406% (active). Nc1[nH]n2cc(-c3ccc(F)cc3)nc2c1N=Nc1ccc(S(N)(=O)=O)cc1 was tested, and the growth was 90.8% (inactive). In the case of N#CC1=C(N)Oc2ccc3ccccc3c2C1c1ccc([N+](=O)[O-])cc1 (stereo not given), the growth is reported as 107% (inactive). Cc1ccc(/C=C/C(=O)Nc2ncc(Cc3ccc(F)cc3)s2)o1 was tested, and the growth was 48.8% (inactive). With CC1CCN(C(=S)SCC(=O)NC(=O)c2ccccc2)CC1 the growth was 115% (inactive). In the case of O=C(Nc1cnc(Nc2ccc(N3CCOCC3)nc2)nc1Oc1ccc(C(F)(F)F)cc1)c1ccncc1, the growth is reported as 110% (inactive). For CCN1C(=O)N(CC)C2C1NN=c1s/c(=C3\C(=O)N(CC(C)C)c4ccccc43)c(=O)n12 (stereo not given), the growth was 13.8% (inactive). For CCOC(=O)c1cnc2c(N=Nc3ccc(OC)cc3)c(N)nn2c1N, the growth was 106% (inactive). For N[C@H]1CCC[C@@H]1NCCCCN1C(=O)c2cccc3cc([N+](=O)[O-])cc(c23)C1=O, the growth was 51.9% (inactive). Cc1ccc(S(=O)(=O)OCCCOS(=O)(=O)c2ccc(C)cc2)cc1 was tested, and the growth was 99.7% (inactive). For Cc1ccc(NC(=O)Cn2c(Br)nc3c2c(=O)n(C)c(=O)n3C)cc1, the growth was 83.7% (inactive). CCN(CC)CCCN1C(=O)c2c(c(C)c3c(oc4ccc(O)cc43)c2C)C1=O was tested, and the growth was 67% (inactive). For CC(C)CCN(CCC(C)C)CC(O)c1cc2c(c3ccccc13)CCCC2 (stereo not given), the growth was 30.1% (inactive). In the case of O=C(CI)NC(=O)NC(=O)NCc1ccccc1, the growth is reported as 95.3% (inactive). With COc1ccc(C(=S)N2CCN(c3ccc(Cl)cc3)CC2)cc1 the growth was 105% (inactive). In the case of O=C1Nc2ccccc2/C1=C/c1cccn1C(=O)c1ccc(Cl)s1, the growth is reported as 54.4% (inactive). With CN1CCN(Cc2ccc(NC(=O)c3cncc(C#Cc4cnc5ccc(Cl)nn45)c3)cc2C(F)(F)F)CC1 the growth was -24.4% (active). In the case of Cn1c2c(c3ccc(Cl)c(Cl)c31)C(C#N)C(C)(C)NC2=O (stereo not given), the growth is reported as 91.8% (inactive). With O=C(CN1CCCCCC1)Nc1nc2ccc(NCc3ccc(Cl)cc3)cc2s1 the growth was 114% (inactive). CCN1C(=O)N(CC)C2Nn3c(s/c(=C\c4ccccc4Br)c3=O)=NC21 (stereo not given) was tested, and the growth was 24.4% (inactive). With COc1ccc(-c2nc(/C=C3\C(=O)N(C)c4ccccc43)c3ccccn23)cc1 the growth was 102% (inactive). CN(Cc1cnc2nc(N)nc(N)c2n1)c1ccc(C(=O)NC(CCC(=O)O)C(=O)O)cc1Br (stereo not given) was tested, and the growth was 57.1% (inactive). For C#CCNC(=O)[C@]1(C)CCC[C@@]2(C)[C@H]1CC=C1C=C(C(C)C)CC[C@@H]12, the growth was 100% (inactive). For C=CN(C(=O)N1CCN(c2cc3c(cc2F)c(=O)c(C(=O)O)cn3C2CC2)CC1)c1nc(-c2ccc(OC)cc2)cs1, the growth was 34.3% (inactive). With COc1cc(/C=C/C(=O)c2ccc(-n3cc(CN4CCN(c5cc6c(cc5F)c(=O)c(C(=O)O)cn6C5CC5)CC4)nn3)cc2)ccc1O the growth was 59.3% (inactive). For O=C(NNc1cnccn1)c1nc2cc(F)ccc2n2cccc12, the growth was 35.7% (inactive). COC(=O)c1ccc(NC(=O)Nc2ccc(C(=O)OC)cc2)cc1 was tested, and the growth was 108% (inactive).
